Assay results from PubChem BioAssay (NCI).
The panel holds about 79,000 compounds, 15% with a hit somewhere; the sample as a whole holds those more often. The source made the active and inactive calls. No stated cut-off is given here; in the data, active means growth inhibition above about 70%; inactive means the rest.

Experiment: NCI Yeast Anticancer Drug Screen. Data for the mlh1 rad18 strain (AID 175)
Conditions: S. cerevisiae mlh1 rad18 strain growth inhibition; at 50.0 µM; active compounds read high
In short: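 Cells of a genetically altered yeast strain, deficient in DNA damage repair, were treated with compound. Their growth was then compared with that of vehicle-treated cultures to give inhibition.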
For `CC(C(=O)O)N(CCC#N)CCC#N` (stereo not given), the growth inhibition was 3.4% (inactive).
For `O=C(O)c1ccccc1NC(=O)C1CCCCC1`, the growth inhibition was 14.5% (inactive).
In the case of `CCC(C)(O)C(=O)O` (stereo not given), the growth inhibition is reported as -15.2% (inactive).
With `CC1CCCCNC1=S` (stereo not given) the growth inhibition was 27.1% (inactive).
With `CN(C)CCCNc1ccc2nnn3c4ccc([N+](=O)[O-])cc4c(=O)c1c23` the growth inhibition was 80% (active).
In the case of `Cc1ccsc1/C=N/Nc1ncccn1`, the growth inhibition is reported as 24.1% (inactive).
For `NC(=O)N/N=C/c1cccc2ccccc12`, the growth inhibition was -0.7% (inactive).
For `O=C(/C(=N\Nc1ccc([N+](=O)[O-])cc1[N+](=O)[O-])c1ccccc1)c1ccccc1`, the growth inhibition was -1.3% (inactive).
With `O=C(O)/C(=C/c1ccccc1)c1ccccc1` the growth inhibition was 26.8% (inactive).
With `COC(=O)C1C(O)C(C(=O)OC)C(C)N(C)C1C` (stereo not given) the growth inhibition was -4.45% (inactive).
In the case of `Cc1cccc(Cl)c1NC(=O)Nc1ccc(Cl)cc1C(=O)c1ccccc1`, the growth inhibition is reported as -9.6% (inactive).
With `CCOC(=O)C(=CNc1cccc(Cl)c1)C(=O)OCC` the growth inhibition was -19.9% (inactive).
In the case of `CCCNC(=S)/N=C\c1c(O)c2ccccc2oc1=O`, the growth inhibition is reported as -5.4% (inactive).
With `O=C(OC(C[n+]1ccccc1)c1ccccc1)c1ccccc1` (stereo not given) the growth inhibition was 34% (inactive).
For `Nc1cc(=O)[nH]c(N)n1`, the growth inhibition was -21.9% (inactive).
For `O/N=C1\CC2(N3CCOCC3)CCC1(c1ccccc1)CC2`, the growth inhibition was 11.9% (inactive).
For `COC(=O)CC1C(OC)OC23CCC1C2(C)CCC1C3CCC2CC(OC(C)=O)CCC21C` (stereo not given), the growth inhibition was 8.5% (inactive).
In the case of `CC(C)(CO)NC(=O)c1cccs1`, the growth inhibition is reported as -20% (inactive).
With `Cc1ccccc1NC(=S)NN` the growth inhibition was 12.3% (inactive).
With `O=C(c1ccc(Cl)cc1)c1ccc(OCCSCCCCCCCCCCSCCOc2ccc(C(=O)c3ccc(Cl)cc3)cc2)cc1` the growth inhibition was -30.9% (inactive).
With `C=CCNc1ccc(C)cc1` the growth inhibition was 20.4% (inactive).
For `COC(=O)c1ccc(C(=O)OC)cc1`, the growth inhibition was 11.3% (inactive).
For `O=C(CC1C(=O)Nc2ccccc2S1(=O)=O)Nc1cc(Cl)ccc1Cl` (stereo not given), the growth inhibition was -12.3% (inactive).
For `Cc1cc(Cl)cc(CN(C)Cn2c(=O)cc[nH]c2=O)c1O`, the growth inhibition was 2.2% (inactive).
With `C=C1C(=O)N2CCc3c([nH]c4ccccc34)[C@H]2C[C@@H]1CO` the growth inhibition was 10.8% (inactive).
With `C=CCC(OCCC)c1ccc2c(c1)OCO2` (stereo not given) the growth inhibition was -12.6% (inactive).
In the case of `N=C1N(S(=O)(=O)c2ccccc2)[C@@H](Cc2ccccc2)[C@H](c2ccccc2)C1(c1ccccc1)c1ccccc1`, the growth inhibition is reported as 18.2% (inactive).
In the case of `CCN(CC)C(=O)c1ccccc1`, the growth inhibition is reported as 10.3% (inactive).
With `CCC1(C)CC(C)(C)c2ccc(C)cc21` (stereo not given) the growth inhibition was -2.25% (inactive).
For `Cn1c(=O)c2nc(SC3CCCCC3)n(C)c2n(C)c1=O`, the growth inhibition was -15.3% (inactive).
With `CC(C(=O)O)C1Nc2ccccc2NC1=O` (stereo not given) the growth inhibition was 0.3% (inactive).
For `O=C(NC[N+]12CCO[B-]1(c1ccc(Cl)cc1)OCC2)c1ccccc1O` (stereo not given), the growth inhibition was 56.3% (inactive).
For `O=[N+]([O-])c1ncc(N(CCO)CCO)s1`, the growth inhibition was -22.3% (inactive).
For `CC(=O)C(N)=NCc1ccccc1`, the growth inhibition was 10.8% (inactive).
For `O=C(O)CC(NC(=O)OCc1ccccc1)C(=O)OCc1ccccc1` (stereo not given), the growth inhibition was -20.1% (inactive).
With `O=C(/C=C/c1ccc(Cl)cc1)c1ccccc1O` the growth inhibition was 11.1% (inactive).
In the case of `CC12CC(=O)C3C(CCC4=CC(=O)CCC43C)C1CC=C2CC(=O)O` (stereo not given), the growth inhibition is reported as -11.2% (inactive).
With `CCOC(=O)C(N=Nc1ccccc1)C(=O)c1ccccc1` (stereo not given) the growth inhibition was 28.5% (inactive).
In the case of `O=C1c2ccsc2C(=O)c2sc(CO)cc21`, the growth inhibition is reported as 83% (active).
In the case of `Cc1cn(C2CC(O)C(COC(=O)C(C)(C)C)O2)c(=O)[nH]c1=O` (stereo not given), the growth inhibition is reported as -47.5% (inactive).
